The structures appear in SMILES notation. Several values for one entry are separate records, joined by “and”; a condition that tells them apart may be missing. Equal entries are not always repeated. About 64,000 (15%) of roughly 420,000 compounds were called active. Roughly 27% stayed inconclusive and do not appear here. Calls follow the shape of the dose curve; as a rule, active = well fitted inhibition curve with a large enough effect; inconclusive = small, poorly fitted or top-dose-only effect; inactive = flat fitted curve, though single readings scatter. Only a sample is shown. A call without a number means that no potency is given here. The source holds several records for some structures; these can differ, active in one and inactive in another.
Potency is read from the fitted curve at half-maximal effect.

This assay in a line: qHTS for Inhibitors of human tyrosyl-DNA phosphodiesterase 1 (TDP1): qHTS in cells in absence of CPT. Also: nearly all actives have a fitted effect of over 55% in size. The following applies: DT40 Tdp1-/- hTDP1 cells, no CPT, ATP luminescence, 48 h; activity change, negative = growth inhibition: at 46.2 µM (top of the series). An outline of the steps: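 DT40 Tdp1-/-;hTDP1 cells, no CPT (DMSO vehicle only), 400 cells/well; compounds pin-transferred; ≥48 hr, 37 °C; CellTiter-Glo 30 min RT dark, luminescence read.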
With `COc1ccc(-c2[nH]ncc2CN(C)Cc2cccnc2)c(F)c1`, the Potency result is “inactive”.
With `CNS(=O)(=O)c1ccc(NC(=O)Nc2ccc3c(c2)OCO3)cc1`, the Potency entry is “inactive”.
As for `Cn1c(=O)[nH]c(=O)c2c1nc(Br)n2CCCCSc1nc2ccccc2o1`, the Potency is 18.4 µM (active).
Regarding `CN1CN(C)c2ccc([N+](=O)[O-])c3cccc1c23`, the Potency entry was “inactive”.
The same measure for `CCCC[C@@H]1CN=C(N)N1CCc1cc(C(F)(F)F)cc(C(F)(F)F)c1`: 1.3 µM (active).
The same measure for `CCOC(=O)N1CCN(C(=O)CSc2nc(=O)n3cccc(C)c3n2)CC1`: “inactive”; for `COC(=O)C[C@H]1C[C@@H]2c3cc(NC(=O)Nc4ccccc4)ccc3O[C@@H]2[C@@H](CO)O1`: “inactive”.
Regarding `Cc1ccc(CSCC2Nc3ccc(C(=O)N4CCN(c5ccc(F)cc5)CC4)cc3NC2=O)cc1` (configuration not stated), the Potency was 16.4 µM (active).
For the compound `O=C(O)c1ccccc1OCc1ccccc1Cl`, the Potency entry was “inactive”.
The same measure for `Nc1nc(Sc2ncccc2[N+](=O)[O-])n[nH]1`: “inactive”; for `CC(C)(C)c1ccc(C(=O)N2CCC(C(=O)N3CCCCC3)CC2)cc1`: “inactive”.
For `O=C(CN1C(=O)NC2(CCCC2)C1=O)Nc1cc(C(F)(F)F)ccc1N1CCOCC1`, the Potency entry was “inactive”.
Then `COc1cc(C(=O)NCc2ccncc2)cc(Br)c1OCc1ccccc1`, with 23.1 µM (active).
In the case of `O=C(CSc1nc2ccccc2[nH]1)Nc1nc(-c2ccccc2)c(-c2ccccc2)o1`, the Potency entry was “inactive”.
On to `CN(C)c1ccc(C=Nc2ccc(/C=C/c3ccnc4ccccc34)cc2)cc1`, for which the Potency was 17.8 µM (active).
On to `COc1cc(C(C(=O)NC2CCCC2)N(C(=O)c2ccco2)c2ccccc2C(C)=O)cc(OC)c1OC` (configuration not stated), for which the Potency entry was “inactive”.
As for `Cc1ccc(S(=O)(=O)N2CCN(C(=O)COC(=O)c3c(C)noc3C)CC2)c(C)c1`, the Potency result was “inactive”.
The same measure for `C[C@H](CO)N1C[C@H](C)[C@@H](CN(C)C(=O)c2cnccn2)Oc2ncc(Br)cc2C1=O`: “inactive”; for `Cc1cccc(N2CCN(C(=O)c3ccc4c(c3)CCN4S(=O)(=O)c3ccccc3)CC2)c1C`: 6.51 µM (active).
As to `COc1ccccc1N1CCN(C(=O)c2ccc(NC3=NC4CS(=O)(=O)CC4S3)cc2)CC1` (configuration not stated), the Potency entry is “inactive”.
As to `CCOc1ccc(-c2nonc2NC(=O)c2oc3ccc(CC)cc3c2C)cc1`, the Potency was 20.6 µM (active).
With `CN1CCN(C(CNS(=O)(=O)c2cccs2)c2cccnc2)CC1` (configuration not stated), the Potency entry is “inactive”.
For `O=C(Nc1ccc2c(c1)[C@@H]1C[C@@H](CC(=O)N3CCCCC3)O[C@@H](CO)[C@@H]1O2)NC1CCCCC1`, the Potency entry is “inactive”.
The same measure for `CC(NC(=O)C1CCC(CNc2c(N3CCOCC3)c(=O)c2=O)CC1)c1ccccc1` (configuration not stated): “inactive”; for `Cc1cccc(-n2cc(CN3CCN(C(=O)c4ncn[nH]4)CC3)c(-c3cccc(F)c3)n2)c1`: “inactive”; for `O=c1[nH]c(CN2CCOCC2)nc2scc(-c3ccccc3)c12`: “inactive”.
Consider `Cc1cccc(C)c1Nc1c(-c2ccccc2O)nc2ncccn12`, for which the Potency was 18.4 µM (active) and 23.1 µM (active).
On to `CCOC(=O)c1cc2n(c1N)-c1ccccc1C2=O`, for which the Potency entry was “inactive”.
The same measure for `COC(=O)C1=C(C)Nc2ncnn2C1c1ccco1` (configuration not stated): “inactive”.
For the compound `O=c1c(-c2cccc(Cl)c2)c[nH]n1-c1ccccc1`, the Potency was 16.4 µM (active).
Regarding `O=C(COC(=O)c1cc(-c2cccs2)nn1-c1ccccc1)Nc1cc([N+](=O)[O-])ccc1Cl`, the Potency result is “inactive”.
For `COc1ccc(C)cc1S(=O)(=O)Nc1cc2c3c(c1)CCC(=O)N3CCC2`, the Potency entry is “inactive”.
Then `CC(=O)N(C)c1ccc(NC(=O)Nc2cccc3ccccc23)cc1`, with “inactive”; and `Cc1cc(C)n(C(=O)CCNC(=O)c2ccccc2Cl)n1`, with “inactive”.
`COc1ccc(NC(=O)C2=NNC(=O)CC2)cc1S(=O)(=O)N1CCCCC1`: the Potency result is “inactive”.
Take `CCOC(=O)c1cc(=O)c2ccc(OCc3ccccc3)cc2o1`: the Potency entry was “inactive”.
In the case of `CN(C)CCCNC(=O)c1ccc2[nH]c3ccccc3c2c1`, the Potency result is “inactive”.
For `COc1ccccc1C1C(C(N)=O)=C(C)Nc2nc(CCCO)nn21` (configuration not stated), the Potency entry is “inactive”.
The same measure for `COc1cccc(C2/C(=C(/O)c3ccc(F)cc3)C(=O)C(=O)N2CCN(C)C)c1` (configuration not stated): “inactive”; for `c1ccc(CNCc2ccc(CNCc3ccccc3)cc2)cc1`: 10.3 µM (active); for `Cc1ccn2c(=O)nc(SCC(=O)NCc3ccc(F)cc3)nc2c1`: “inactive”.
Take `Cn1nnc(NC(=O)CSc2ncn[nH]2)n1`: the Potency entry was “inactive”.
With `O=C(NC(=O)c1ccccc1N1CCCCC1)Nc1ccc(Br)cc1`, the Potency entry was “inactive”.
As to `CN(C)c1ccc(C2Nc3ccccc3C(=O)N2NS(=O)(=O)c2ccccc2)cc1` (configuration not stated), the Potency result was “inactive”.
For `Cc1nn(-c2ccccc2)c2c1C(=O)NC(=O)C(C)(C)C2`, the Potency result was “inactive”.
On to `COc1cccc(CNC(=O)CN2C(=O)NC(Cc3ccccc3)(c3ccccc3)C2=O)c1` (configuration not stated), for which the Potency entry is “inactive”.
For the compound `O=C(Nc1ccc(S(=O)(=O)Nc2ncccn2)cc1)C12CC3CC(CC(C3)C1)C2`, the Potency entry is “inactive”.
Turning to `CC1CCN(C(=O)Cn2c(=O)n(-c3ccc(Cl)cc3)c(=O)c3c4c(sc32)CCC4)CC1`, the Potency result is “inactive”.
On to `O=C1[C@H]2[C@@H](c3ccc(Cl)cc3)N3C(=O)N(c4cccc(F)c4)C(=O)[C@@]3(Cc3ccccc3)[C@H]2C(=O)N1C1CCCCC1`, for which the Potency result is “inactive”.
`O=C(CSc1nncn1-c1cccnc1)N1CCOCC1`: the Potency result was “inactive”.
Then `COc1cc(NC(=O)NCC2CCN(Cc3ccc(C)cc3)CC2)cc(OC)c1OC`, with “inactive”; and `CC(C)CN1CCC1(C)C(=O)Nc1ccc(OC(F)F)cc1` (configuration not stated), with “inactive”.
For the compound `CCCCc1ccc(NC(=S)NCCCN2CCOCC2)cc1`, the Potency result is “inactive”.
For the compound `Cn1nc(-c2ccccc2)c(CO)c1Sc1ccccc1`, the Potency result is “inactive”.
As to `O=C(CCc1ccc(S(=O)(=O)N2CCOCC2)cc1)OCC(=O)c1ccc(Br)cc1`, the Potency result is “inactive”.
In the case of `O=C(CSc1nnc(CNC(=O)c2ccc(F)cc2)o1)Nc1ccc2c(c1)OCO2`, the Potency entry was “inactive”.
The same measure for `Cc1ccc(C(=O)N(CN2CCCC2=O)c2ccc(F)cc2)cc1`: “inactive”.
Consider `CC(C)=CCN1CCN(Cc2cc3ccccc3[nH]2)CC1CCO` (configuration not stated), for which the Potency result was “inactive”.
The same measure for `O=C(CN1C(=O)CSc2ncccc21)N1CCOCC1`: “inactive”; for `O=c1ccc2cc(S(=O)(=O)NCCCc3ccccc3)ccc2[nH]1`: “inactive”.
With `C=CCNC(=O)c1cc2nc(C3CC3)cc(C(F)F)n2n1`, the Potency entry was “inactive”.
Consider `O=c1ccc2c(-c3ccccc3S(=O)(=O)O)c3ccc(O)c(O)c3oc-2c1O`, for which the Potency is 11.6 µM (active).
Consider `Oc1cc(O)c2c(c1)OC(c1ccc(O)c(O)c1)C(O)C2` (configuration not stated), for which the Potency entry is “inactive”.
Take `COC(=O)Cc1[nH]n(-c2nc3ccccc3s2)c(=O)c1C(C)=Nc1ccc(OC)cc1`: the Potency is 3.26 µM (active).
With `COC(=O)c1cc(CNC(=O)CC(C)c2ccccc2)ccc1OC` (configuration not stated), the Potency result is “inactive”.
Then `Cn1c(C(=O)N2CCC(C(N)=O)CC2)cc2c(=O)n(C)c3ccccc3c21`, with “inactive”; and `COc1cc(-c2cccnc2)cc2c1OCCN(C(=O)Cc1csc(C)n1)C2`, with “inactive”.
`CCOCCCNCc1cc(Br)ccc1OCC`: the Potency entry was “inactive”.
Take `C[C@H]1CN([C@@H](C)CO)C(=O)CCCn2cc(nn2)CO[C@@H]1CN(C)S(=O)(=O)c1ccccc1C#N`: the Potency result is “inactive”.
Take `COc1ccc2ccn(C)c2c1`: the Potency result was “inactive”.
For the compound `CC1C(=O)N(Cc2cn(CC3CCCCC3)nn2)CCS(=O)(=O)N1Cc1ccc(-c2cccc(N(C)C)c2)cc1` (configuration not stated), the Potency is 7.31 µM (active).
For `NC(=S)NN=C1CCCC(C(F)(F)F)C1` (configuration not stated), the Potency is 23.1 µM (active).
As to `O=C(c1ccccc1)N1CCN(c2ccc([N+](=O)[O-])c(NCc3ccco3)c2)CC1`, the Potency was 16.4 µM (active).
For `COc1ccccc1OCC(=O)Nc1ccccc1C(=O)NC1CC1`, the Potency result was “inactive”.
Regarding `O=C(N/N=C/c1cccc(OC(=O)c2ccc([N+](=O)[O-])cc2)c1)c1cccnc1`, the Potency entry was “inactive”.
As for `CC(C)NC(=O)/C(C#N)=C\c1ccc(N(C)C)c(Br)c1`, the Potency result was “inactive”.
Consider `FC(F)(F)c1cc(-c2ccco2)nc(N2CCOCC2)n1`, for which the Potency entry was “inactive”.
For `Cc1ccc(NC(=O)C2CCCN2C(=O)OCc2ccccc2)cc1C` (configuration not stated), the Potency result was “inactive”.
With `CCCCNC(=O)OC(C)CNC(=O)OC` (configuration not stated), the Potency entry was “inactive”.
For the compound `Cc1ccc(N/C(N)=N/c2nc(C(F)(F)F)cc(C(F)(F)F)n2)cc1`, the Potency entry is “inactive”.
As for `COc1ccc(C(CNC(=O)c2ccc(S(=O)(=O)Nc3ccccc3F)cc2)N(C)C)cc1` (configuration not stated), the Potency entry is “inactive”.
Regarding `CCOc1ccc(C(C)C)cc1S(=O)(=O)n1nc(C)cc1C`, the Potency was 13 µM (active).
Take `Cc1noc(/C=C/N(C)C)c1S(=O)(=O)N1CCCC(C(=O)NCc2ccco2)C1` (configuration not stated): the Potency entry is “inactive”.
Turning to `COc1ccc(S(=O)(=O)N2CCN(C)CC2)c(C)c1`, the Potency entry was “inactive”.
Regarding `CCN(CC)CCn1c(=S)[nH]c2ncccc2c1=O`, the Potency entry was “inactive”.
Take `CCn1c2ccccc2c2cc(CC(N)=O)ccc21`: the Potency entry is “inactive”.
As to `COc1cc(OC)cc(C(=O)Nc2cc3nn(-c4ccccc4)nc3cc2Cl)c1`, the Potency was 16.4 µM (active).
Consider `CC(C)c1ccc(C(=O)OC2CCOC2=O)cc1` (configuration not stated), for which the Potency result is “inactive”.
Turning to `Cc1ccccc1C(=O)Nc1ccccc1NC(=O)c1ccccc1C`, the Potency entry was “inactive”.
In the case of `CCC(=O)c1ccc(OCC(O)CN2CC(C)OC(C)C2)cc1` (configuration not stated), the Potency result is “inactive”.
On to `N#Cc1c2c(c(-c3ccccc3)[nH]c1=O)CCCC2`, for which the Potency result is “inactive”.
For `O=C(Nc1ccc(-n2ccnc2P(=O)(O)c2ccccc2)cc1)c1ccccc1Br`, the Potency entry was “inactive”.
Then `CC(C)CC(=O)Nc1nnc(S(=O)(=O)N(C)c2ccc(Cl)cc2)s1`, with “inactive and 326 nM (active)”; and `COc1ccccc1CNC(=O)c1ccc(N(C)S(=O)(=O)c2ccc(C)cc2)cc1`, with “inactive”; and `Oc1cccc2ccc(/C=C/c3ccc(Br)s3)nc12`, with 0.082 µM (active).
For the compound `COc1ccc(CCN2CNc3c(c(=O)n(C)c(=O)n3C)C2)cc1OC`, the Potency result was “inactive”.
In the case of `COC(C(=O)Nc1ccc(S(=O)(=O)Nc2ccc(C)c(C)c2)cc1)c1ccccc1` (configuration not stated), the Potency was 14.6 µM (active).
Regarding `CCCn1nnnc1NCc1ccc(CC)cc1`, the Potency result is “inactive”.
Turning to `CCOc1cc(C2C(C(=O)OC)=CN(C3CCCC3)C=C2C(=O)OC)cc(Br)c1O`, the Potency entry was “inactive”.
With `O=C(CC12CC3CC(CC(C3)C1)C2)NCc1ccco1`, the Potency entry is “inactive”.
For the compound `C/C(=N\NC(=O)C1(C)CC1(Br)Br)c1ccc(C)cc1C` (configuration not stated), the Potency result was “inactive”.
Then `Cc1ccccc1Nc1nn2c(=O)c3ccc(C(=O)NCCc4ccc(Cl)cc4)cc3nc2s1`, with 14.6 µM (active); and `CCN(CC(=O)NC1CCS(=O)(=O)C1)c1nc(-c2cccnc2)nc2ccccc12` (configuration not stated), with “inactive”.
With `CC1C=CCC2C(=O)N(c3cccc(C(=O)N4CCCCCC4)c3)C(=O)C12` (configuration not stated), the Potency entry was “inactive”.
As for `O=C(COC(=O)c1ccc(F)cc1F)Nc1ncccn1`, the Potency result was “inactive”.
Then `O=C(c1ccc(F)cc1)c1cn(Cc2ccc(F)cc2)c2cc3c(cc2c1=O)OCCO3`, with “inactive”; and `Cc1ccc(NS(=O)(=O)c2ccc3c(c2)CC(=O)N3)cc1Cl`, with “inactive”.

For the origin of these results see PubChem BioAssay AID686978 (National Center for Advancing Translational Sciences (NCATS), 2013).
